Records with an inconclusive call do not appear. A call without a number means that no potency is given here. The source made the active and inactive calls. Unless noted, calls come from the whole dose curve; as a rule, active = well fitted curve in the direction sought with a large enough effect in the repeat runs; inconclusive = weak or mixed curves; inactive = no such curve, though single readings can be large; an effect the other way counts as inactive or inconclusive.
Legend:
[1] = qHTS assay to identify aromatase inhibitors - cell viability counter screen (AID 743084);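 note: cells stimulated with testosterone during compound exposure; nearly all actives have a fitted effect of over 55% in size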
[2] = target: Aryl hydrocarbon receptor (Homo sapiens) (UniProt P35869); experiment: qHTS assay to identify small molecule that activate the aryl hydrocarbon receptor (AhR) signaling pathway (AID 743085);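 note: HG2L7.5c1 human HepG2 liver cells with stably integrated DRE-driven firefly reporter; series mostly up to about 70 µM; nearly all actives have a fitted effect of over 15% in size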
Aryl hydrocarbon receptor (Homo sapiens), sequence (P35869 whole entry, looked up): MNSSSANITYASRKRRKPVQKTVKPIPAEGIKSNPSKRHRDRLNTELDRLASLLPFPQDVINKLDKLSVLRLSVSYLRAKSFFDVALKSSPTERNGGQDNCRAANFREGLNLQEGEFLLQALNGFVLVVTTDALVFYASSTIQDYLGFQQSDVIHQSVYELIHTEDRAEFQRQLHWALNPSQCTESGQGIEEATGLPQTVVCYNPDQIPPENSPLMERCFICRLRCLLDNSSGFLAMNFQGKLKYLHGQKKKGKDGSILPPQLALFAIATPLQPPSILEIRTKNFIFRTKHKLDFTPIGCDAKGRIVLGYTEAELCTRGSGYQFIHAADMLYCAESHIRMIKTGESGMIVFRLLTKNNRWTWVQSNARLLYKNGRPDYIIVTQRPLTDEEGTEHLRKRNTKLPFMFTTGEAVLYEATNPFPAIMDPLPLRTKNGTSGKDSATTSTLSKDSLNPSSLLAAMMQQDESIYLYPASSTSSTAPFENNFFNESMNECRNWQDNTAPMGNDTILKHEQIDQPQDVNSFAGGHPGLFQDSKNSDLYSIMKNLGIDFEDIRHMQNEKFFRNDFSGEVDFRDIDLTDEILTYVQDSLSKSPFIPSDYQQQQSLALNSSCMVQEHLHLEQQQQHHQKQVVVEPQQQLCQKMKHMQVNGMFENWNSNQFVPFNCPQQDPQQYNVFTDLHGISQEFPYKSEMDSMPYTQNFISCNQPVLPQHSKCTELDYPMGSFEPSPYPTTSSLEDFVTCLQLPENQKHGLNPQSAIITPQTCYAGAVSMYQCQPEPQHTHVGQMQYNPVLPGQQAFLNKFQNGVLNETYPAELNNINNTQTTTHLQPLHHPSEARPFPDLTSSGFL
Outline: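 A multiplexed format paired cell viability (CellTiter-Fluor fluorescence) with AhR-dependent luciferase output (ONE-Glo luminescence) in the same wells of HepG2 DRE-luc cells after 24 h compound exposure at 37C.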

[3] = target: Peroxisome proliferator-activated receptor gamma (Homo sapiens) (UniProt P37231); experiment: qHTS assay to identify small molecule agonists of the peroxisome proliferator-activated receptor gamma (PPARg) signaling pathway (AID 743094; active = well fitted activation curve with a large enough effect in the signal ratio in the repeat runs, not every such curve was filed as active; the % refers to the signal ratio)
Peroxisome proliferator-activated receptor gamma (Homo sapiens), sequence (P37231 whole entry, looked up): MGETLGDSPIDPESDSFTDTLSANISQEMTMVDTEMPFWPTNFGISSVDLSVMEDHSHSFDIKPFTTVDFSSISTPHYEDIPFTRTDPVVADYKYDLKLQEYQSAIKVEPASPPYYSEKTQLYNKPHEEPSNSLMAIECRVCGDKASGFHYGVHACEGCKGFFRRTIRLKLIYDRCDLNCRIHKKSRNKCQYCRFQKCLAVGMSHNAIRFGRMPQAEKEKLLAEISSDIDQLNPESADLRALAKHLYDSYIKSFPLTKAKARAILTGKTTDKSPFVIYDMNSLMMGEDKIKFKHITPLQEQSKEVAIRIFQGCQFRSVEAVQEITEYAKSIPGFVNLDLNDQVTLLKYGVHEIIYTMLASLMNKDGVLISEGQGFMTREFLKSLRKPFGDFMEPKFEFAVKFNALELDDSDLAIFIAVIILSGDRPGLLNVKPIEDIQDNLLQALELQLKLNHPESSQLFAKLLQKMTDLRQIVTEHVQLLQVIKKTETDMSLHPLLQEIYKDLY
Outline: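 Agonism was assessed in a beta-lactamase reporter system, HEK293H cells with a stably integrated UAS-bla construct under PPARg control; the 17 h treatment at 37C preceded a 1 h room-temperature FRET substrate read.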

[4] = qHTS assay to identify small molecule antagonists of the peroxisome proliferator-activated receptor gamma (PPARg) signaling pathway - cell viability counter screen (AID 743194); note: nearly all actives have a fitted effect of over 55% in size
Outline: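 Viability was measured as CellTiter-Glo luminescence in GeneBLAzer PPARg UAS-bla HEK293H cells. These cells had been exposed 17 h at 37 C to compounds together with rosiglitazone at 50 nM final, with the beta-lactamase readout taken in the same wells.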

[5] = qHTS assay for small molecule agonists of the antioxidant response element (ARE) signaling pathway (AID 743202; active = well fitted activation curve with a large enough effect in the signal ratio in the repeat runs, not every such curve was filed as active; the % refers to the signal ratio)
Outline: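 Beta-lactamase reporter activity, read as fluorescence intensity, reflects ARE/Nrf2 pathway induction in HepG2 cells after 16 h compound exposure at 37 C; substrate loading was 2 h at room temperature.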

[6] = qHTS assay for small molecule agonists of the antioxidant response element (ARE) signaling pathway - cell viability counter screen (AID 743203; calls by dose curve; note: nearly all actives have a fitted effect of over 55% in size)
Outline: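 ATP content via CellTiter-Glo luminescence served as the viability measure. Cells: ARE-bla HepG2, 2,000 per well. Exposure: 16 hrs, 37C/5% CO2.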

[7] = qHTS assay for small molecule activators of the heat shock response signaling pathway - cell viability counter screen (AID 743209); note: nearly all actives have a fitted effect of over 50% in size
Outline: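 Compounds dissolved in DMSO were added to overnight-plated HSE-bla HeLa cells and left 5 h at 37 C. Cell viability was quantified by luminescence using CellTiter-Glo.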

[8] = qHTS assay for small molecule activators of the heat shock response signaling pathway (AID 743210; active = well fitted activation curve with a large enough effect in the signal ratio in the repeat runs, with a control signal flat, not every such curve was filed as active; the % refers to the signal ratio;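 note: HeLa cells with beta-lactamase reporter driven by heat shock elements; series mostly up to about 63 µM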)
Outline: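 Fluorescence from a cleaved B/G FRET substrate (2.5 h, room temp) reports HSE-driven beta-lactamase in HeLa cells treated 5 h at 37 C with DMSO-dissolved compounds.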

[9] = qHTS assay to identify small molecule agonists of the peroxisome proliferator-activated receptor delta (PPARd) signaling pathway - cell viability counter screen (AID 743211); note: nearly all actives have a fitted effect of over 55% in size; note: potency is the fitted concentration of half-maximal effect
Outline: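 Tox21 library compounds, delivered in DMSO, were incubated 17 h with PPARd-bla HEK293H cells; cytotoxicity was taken from CellTiter-Glo luminescence read 30 min after reagent addition.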

[10] = target: Peroxisome proliferator-activated receptor delta (Homo sapiens) (UniProt Q03181); experiment: qHTS assay to identify small molecule agonists of the peroxisome proliferator-activated receptor delta (PPARd) signaling pathway (AID 743212; calls by dose curve)
Peroxisome proliferator-activated receptor delta (Homo sapiens), sequence (Q03181 whole entry, looked up): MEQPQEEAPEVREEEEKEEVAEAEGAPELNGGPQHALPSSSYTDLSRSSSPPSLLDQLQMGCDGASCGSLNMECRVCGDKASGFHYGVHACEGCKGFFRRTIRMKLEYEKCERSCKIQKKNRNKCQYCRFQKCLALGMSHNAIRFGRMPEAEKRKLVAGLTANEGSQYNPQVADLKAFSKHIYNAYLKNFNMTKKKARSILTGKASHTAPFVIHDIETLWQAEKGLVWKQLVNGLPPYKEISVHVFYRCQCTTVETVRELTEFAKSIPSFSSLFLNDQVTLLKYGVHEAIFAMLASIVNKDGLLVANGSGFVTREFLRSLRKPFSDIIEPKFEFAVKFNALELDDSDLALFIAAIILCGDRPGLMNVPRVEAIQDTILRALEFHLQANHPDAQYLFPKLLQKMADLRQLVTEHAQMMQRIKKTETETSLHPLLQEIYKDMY
Outline: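 Steps: seed PPARd-bla HEK293H cells; incubate 5 h, 37 C, 5% CO2; add compounds in DMSO; incubate, 37 C; add LiveBLAzer B/G FRET substrate; hold 2 h at room temperature; measure fluorescence.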

[11] = qHTS assay to identify small molecule antagonists of the peroxisome proliferator-activated receptor delta (PPARd) signaling pathway - cell viability counter screen (AID 743213); note: nearly all actives have a fitted effect of over 50% in size; note: potency is the fitted concentration of half-maximal effect
Outline: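 PPARd-bla HEK293H cells (3000/well) got compound plus 300 nM L165041 agonist for 17 h at 37 C. Viability in the same wells came from CellTiter-Glo luminescence after 30 min at room temperature.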

[12] = target: Peroxisome proliferator-activated receptor delta (Homo sapiens) (UniProt Q03181); experiment: qHTS assay to identify small molecule antagonists of the peroxisome proliferator-activated receptor delta (PPARd) signaling pathway (AID 743215; active = well fitted inhibition curve with a large enough effect in the signal ratio in the repeat runs, not every such curve was filed as active; the % refers to the signal ratio;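 note: cells stimulated with agonist L165041 at 300 nM final during compound exposure; series mostly up to about 62 µM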)
Outline: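 Here, a reporter line (HEK293H, beta-lactamase under a UAS) measures PPARd signaling. Compounds are tested against agonist L165041 at 300 nM final concentration over 17 h at 37 C, with fluorescence read after substrate.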

[13] = qHTS assay to identify small molecule agonists of the farnesoid-X-receptor (FXR) signaling pathway - cell viability counter screen (AID 743218); note: nearly all actives have a fitted effect of over 45% in size
Outline: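 Quantitative HTS counter screen measuring ATP-based viability via CellTiter-Glo luminescence in HEK 293T cells carrying a UAS-driven beta-lactamase reporter, after 16 h compound exposure at 37 C.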

[14] = qHTS assay to identify small molecule antagonists of the farnesoid-X-receptor (FXR) signaling pathway - cell viability counter screen (AID 743221; active = well fitted cell-killing curve with a large enough effect in the repeat runs, not every such curve was filed as active; note: nearly all actives have a fitted effect of over 50% in size; note: potency is the fitted concentration of half-maximal effect)
Outline: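 Cytotoxicity is taken from ATP luminescence (CellTiter-Glo, 30 min, room temperature) in FXR-bla HEK 293T cells previously incubated 16 h at 37 C with compound and chenodeoxycholic acid at 50 uM final.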

[15] = target: Vitamin D3 receptor (Homo sapiens) (UniProt P11473); experiment: qHTS assay to identify small molecule agonists of the vitamin D receptor (VDR) signaling pathway (AID 743222; calls by dose curve)
Vitamin D3 receptor (Homo sapiens), sequence (P11473 whole entry, looked up): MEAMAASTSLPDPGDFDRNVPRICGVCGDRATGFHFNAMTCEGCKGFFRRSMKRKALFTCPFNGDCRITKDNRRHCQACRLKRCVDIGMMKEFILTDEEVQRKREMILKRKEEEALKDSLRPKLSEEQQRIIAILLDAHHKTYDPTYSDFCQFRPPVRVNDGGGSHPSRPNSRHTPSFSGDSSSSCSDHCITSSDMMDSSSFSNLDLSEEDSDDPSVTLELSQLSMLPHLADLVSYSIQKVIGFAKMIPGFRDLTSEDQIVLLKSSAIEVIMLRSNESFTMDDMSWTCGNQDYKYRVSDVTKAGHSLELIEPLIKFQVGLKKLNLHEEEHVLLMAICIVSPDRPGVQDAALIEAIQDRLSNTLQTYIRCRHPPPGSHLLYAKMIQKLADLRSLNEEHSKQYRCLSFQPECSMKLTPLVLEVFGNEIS
Outline: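 Tox21 cell reporter format: VDR-bla line, 16 h compound exposure in 5% CO2 at 37C, then fluorescence intensity after 2 h with LiveBLAzer B/G FRET substrate.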

[16] = target: Vitamin D3 receptor (Homo sapiens) (UniProt P11473); experiment: qHTS assay to identify small molecule antagonists of the vitamin D receptor (VDR) signaling pathway (AID 743223; active = well fitted inhibition curve with a large enough effect in the signal ratio in the repeat runs, not every such curve was filed as active; the % refers to the signal ratio)
Outline: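 Quantitative HTS in VDR-bla reporter cells stimulated with 1alpha,25-dihydroxyvitamin D3, 3 nM final. Compound exposure 16 h, 37C, 5% CO2. Read-out: beta-lactamase FRET substrate fluorescence, 2 h RT.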

[17] = target: Peroxisome proliferator-activated receptor gamma (Homo sapiens) (UniProt P37231); experiment: qHTS assay to identify small molecule antagonists of the peroxisome proliferator-activated receptor gamma (PPARg) signaling pathway (AID 743191; calls by dose curve; note: series mostly up to about 63 µM; nearly all actives have a fitted effect of over 30% in size)
Outline: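 Beta-lactamase reporter under UAS control in HEK293H PPARg-bla cells; compound treatment 17 h at 37C. Read-out: fluorescence intensity after 1 h room-temperature incubation with LiveBLAzer B/G FRET substrate.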

[18] = target: Bile acid receptor (Homo sapiens) (UniProt Q96RI1); experiment: qHTS assay to identify small molecule antagonists of the farnesoid-X-receptor (FXR) signaling pathway (AID 743217; active = well fitted inhibition curve with a large enough effect in the signal ratio in the repeat runs, not every such curve was filed as active; the % refers to the signal ratio)
Bile acid receptor (Homo sapiens), sequence (Q96RI1 whole entry, looked up): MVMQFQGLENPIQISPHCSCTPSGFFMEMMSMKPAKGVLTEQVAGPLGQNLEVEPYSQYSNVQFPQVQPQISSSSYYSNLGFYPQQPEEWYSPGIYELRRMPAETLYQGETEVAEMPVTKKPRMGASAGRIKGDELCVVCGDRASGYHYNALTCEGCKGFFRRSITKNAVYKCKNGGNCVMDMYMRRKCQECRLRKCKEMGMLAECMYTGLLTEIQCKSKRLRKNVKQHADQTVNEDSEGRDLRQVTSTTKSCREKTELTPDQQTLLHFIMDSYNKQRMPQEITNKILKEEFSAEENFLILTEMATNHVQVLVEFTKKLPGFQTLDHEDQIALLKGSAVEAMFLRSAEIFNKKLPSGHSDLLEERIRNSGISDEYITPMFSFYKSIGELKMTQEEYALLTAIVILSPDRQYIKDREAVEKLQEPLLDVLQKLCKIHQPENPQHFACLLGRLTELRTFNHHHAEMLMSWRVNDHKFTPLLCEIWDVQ
Outline: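 Test compounds are pin-transferred onto FXR-bla HEK 293T cells, then chenodeoxycholic acid is added at 50 uM final. After 16 h at 37 °C, LiveBLAzer B/G substrate is applied for 2 h at room temperature and fluorescence read.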

[19] = target: Bile acid receptor (Homo sapiens) (UniProt Q96RI1); experiment: qHTS assay to identify small molecule agonists of the farnesoid-X-receptor (FXR) signaling pathway (AID 743220; active = well fitted activation curve with a large enough effect in the signal ratio in the repeat runs, not every such curve was filed as active; the % refers to the signal ratio)
Outline: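 FXR-UAS-bla HEK 293T cells carrying a UAS-driven beta-lactamase reporter were plated for 5 h at 37C/5% CO2, then exposed to DMSO-dissolved Tox21 10K compounds for 16 h at 37C. A LiveBLAzer B/G FRET substrate was loaded for 2 h at room temperature before fluorescence reading.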

[20] = qHTS assay to identify small molecule that activate the aryl hydrocarbon receptor (AhR) signaling pathway - cell viability counter screen (AID 743086);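 note: HepG2 liver cells carrying the AhR DRE luciferase reporter; series mostly up to about 70 µM; nearly all actives have a fitted effect of over 45% in size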
Outline: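 Cytotoxicity counter screen: CellTiter-Fluor signal (30 min, 37 C) in 4000 HepG2 cells/well carrying the DRE-luciferase reporter, following 24 h compound exposure at 37 C.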

SMILES: COc1ccc(NC(C)=O)cc1
- Potency [1]: inactive
- Potency [2]: inactive
- outcome [3]: inactive
- Potency [4]: inactive
- Potency [5]: inactive
- outcome [6]: inactive
- outcome [7]: inactive
- outcome [8]: inactive
- Potency [9]: inactive
- outcome [10]: inactive
- Potency [11]: inactive
- outcome [12]: inactive
- outcome [13]: inactive
- Potency [14]: inactive
- outcome [15]: inactive
- outcome [16]: inactive

SMILES: CC(C)N1C(=O)c2ccccc2C1=O
- Potency [1]: inactive
- Potency [2]: inactive
- outcome [3]: inactive
- outcome [17]: inactive
- Potency [4]: inactive
- outcome [6]: inactive
- outcome [7]: inactive
- outcome [8]: inactive
- Potency [9]: inactive
- outcome [10]: inactive
- Potency [11]: inactive
- outcome [12]: inactive
- Potency [14]: inactive
- outcome [15]: inactive
- outcome [16]: inactive

SMILES: Cc1ccc(Nc2ccc(O)c3c2C(=O)c2ccccc2C3=O)cc1
- Potency [1]: inactive
- outcome [3]: inactive
- outcome [6]: inactive
- outcome [7]: inactive
- outcome [8]: inactive
- Potency [9]: inactive
- outcome [10]: inactive
- Potency [11]: inactive
- outcome [12]: inactive
- outcome [18]: inactive
- outcome [13]: inactive
- outcome [19]: inactive
- Potency [14]: inactive
- outcome [15]: inactive
- outcome [16]: inactive

SMILES: CCCCCCCCCCCCCCC
- Potency [20]: inactive
- Potency [4]: inactive
- Potency [5]: inactive
- outcome [6]: inactive
- outcome [7]: inactive
- outcome [8]: inactive
- Potency [9]: inactive
- outcome [10]: inactive
- Potency [11]: inactive
- outcome [12]: inactive
- outcome [13]: inactive
- Potency [14]: inactive
- outcome [15]: inactive

SMILES: CCCCCCCCC=O
- Potency [5]: inactive
- outcome [6]: inactive
- outcome [7]: inactive
- outcome [8]: inactive
- outcome [10]: inactive
- Potency [11]: inactive
- Potency [14]: inactive

SMILES: c1ccc(SCCSc2ccccc2)cc1
- Potency [1]: inactive
- outcome [3]: inactive
- Potency [4]: inactive
- Potency [5]: inactive
- outcome [6]: inactive
- outcome [7]: inactive
- outcome [8]: inactive
- Potency [9]: inactive
- outcome [10]: inactive
- Potency [11]: inactive
- outcome [12]: inactive
- outcome [18]: inactive
- outcome [13]: inactive
- outcome [19]: inactive
- Potency [14]: inactive
- outcome [15]: inactive
- outcome [16]: inactive

SMILES: CN(C)C(=O)C(CCN1CCC(O)(c2ccc(Cl)cc2)CC1)(c1ccccc1)c1ccccc1
- Potency [2]: inactive
- outcome [7]: inactive
- outcome [8]: inactive
- Potency [9]: 23.7 µM (active)
- Potency [11]: 11.9 µM (active)
- outcome [19]: inactive
- Potency [14]: 29.8 µM (active)
- outcome [16]: inactive

SMILES: CC(C)CCCC(C)CCCC(C)CCCCC(C)CCCC(C)CCCC(C)C (configuration not stated)
- Potency [1]: inactive
- Potency [20]: inactive
- Potency [4]: inactive
- Potency [5]: inactive
- outcome [6]: inactive
- outcome [7]: inactive
- outcome [8]: inactive
- Potency [9]: inactive
- outcome [10]: inactive
- Potency [11]: inactive
- outcome [12]: inactive
- Potency [14]: inactive
- outcome [15]: inactive
- outcome [16]: inactive

SMILES: COc1ccc2cc(C=O)ccc2c1
- Potency [4]: inactive
- Potency [5]: inactive
- outcome [6]: inactive
- outcome [7]: inactive
- outcome [8]: inactive
- Potency [9]: inactive
- outcome [10]: inactive
- Potency [11]: inactive
- outcome [12]: inactive
- Potency [14]: inactive
- outcome [15]: inactive
- outcome [16]: inactive

SMILES: O=C(O)CCNC(=O)c1ccc(N=Nc2ccc(O)c(C(=O)O)c2)cc1
- Potency [2]: inactive
- outcome [3]: inactive
- Potency [5]: inactive
- outcome [6]: inactive
- outcome [7]: inactive
- Potency [9]: inactive
- outcome [10]: inactive
- Potency [11]: inactive
- outcome [12]: inactive
- outcome [18]: inactive
- outcome [13]: inactive
- outcome [19]: inactive
- Potency [14]: inactive

SMILES: COC(=O)[C@H]1[C@H]2C[C@@H]3c4[nH]c5cc(OC)ccc5c4CCN3C[C@H]2C[C@@H](OC(=O)COc2ccc(OC)cc2)[C@@H]1OC
- Potency [1]: inactive
- Potency [20]: inactive
- Potency [5]: inactive
- outcome [6]: inactive
- outcome [7]: inactive
- Potency [9]: inactive
- Potency [14]: inactive
